Measurements taken from the supplement of paper PMC8728848.
Only a selection was taken, and the strongest signals are over-represented in it overall.

Tests used:
Assay in all cases: glycan array binding signal (z-score within array); higher = stronger binding
Details in all cases: glycan notation: IUPAC condensed, linker removed
[1] = molecular target: Fuc(a1-2)Gal
Procedure, shortened: (§1)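 Arrays were curated from the Consortium for Functional Glycomics database, 3228 in total, and kept only where the protein sequence was available. Binding is expressed as a within-array Z-score. This score was averaged across arrays of the same protein sequence at different concentrations or buffers and across linkers, and negative values can be read as non-binding.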

[2] = molecular target: Fuc(a1-2)Gal(b1-3)GlcNAc(b1-2)Man(a1-3)[Fuc(a1-2)Gal(b1-3)GlcNAc(b1-2)Man(a1-6)]Man(b1-4)GlcNAc(b1-4)GlcNAc
Procedure, shortened: as §1

[3] = molecular target: Fuc(a1-2)Gal(b1-3)[Fuc(a1-4)]GlcNAc(b1-3)[Gal(b1-4)GlcNAc(b1-6)]Gal(b1-4)Glc
Procedure, shortened: as §1

[4] = molecular target: Fuc(a1-2)Gal(b1-4)GlcNAc(b1-3)Gal(b1-4)GlcNAc(b1-2)Man(a1-3)[Fuc(a1-2)Gal(b1-4)GlcNAc(b1-3)Gal(b1-4)GlcNAc(b1-2)Man(a1-6)]Man(b1-4)GlcNAc(b1-4)GlcNAc
Procedure, shortened: as §1

[5] = molecular target: Fuc(a1-2)Gal6S(b1-4)Glc
Procedure, shortened: as §1

[6] = molecular target: Fuc(a1-2)[GalNAc(a1-3)]Gal(b1-4)GlcNAc(b1-3)Gal(b1-4)GlcNAc(b1-3)Gal(b1-4)GlcNAc
Procedure, shortened: as §1

[7] = molecular target: Fuc(a1-3)[Gal(b1-4)]GlcNAc
Procedure, shortened: as §1

[8] = molecular target: Fuc(a1-3)[Gal(b1-4)]GlcNAc(b1-2)Man(a1-3)[Fuc(a1-3)[Gal(b1-4)]GlcNAc(b1-2)Man(a1-6)]Man(b1-4)GlcNAc(b1-4)[Fuc(a1-6)]GlcNAc
Procedure, shortened: as §1

[9] = molecular target: Fuc(a1-4)GlcNAc
Procedure, shortened: as §1

[10] = molecular target: Gal(a1-3)Gal(b1-4)GlcNAc(b1-2)Man
Procedure, shortened: as §1

[11] = molecular target: Gal(a1-3)Gal(b1-4)[Fuc(a1-3)]GlcNAc(b1-2)Man(a1-3)[Gal(a1-3)Gal(b1-4)[Fuc(a1-3)]GlcNAc(b1-2)Man(a1-6)]Man(b1-4)GlcNAc(b1-4)GlcNAc
Procedure, shortened: as §1

[12] = molecular target: Gal(b1-3)GlcNAc(b1-3)Gal(b1-4)GlcNAc(b1-3)Gal(b1-4)GlcNAc(b1-2)[Gal(b1-3)GlcNAc(b1-3)Gal(b1-4)GlcNAc(b1-3)Gal(b1-4)GlcNAc(b1-6)]Man(a1-6)[Gal(b1-3)GlcNAc(b1-3)Gal(b1-4)GlcNAc(b1-3)Gal(b1-4)GlcNAc(b1-2)Man(a1-3)]Man(b1-4)GlcNAc(b1-4)[Fuc(a1-6)]GlcNAc
Procedure, shortened: as §1

[13] = molecular target: Gal(b1-4)GlcNAc(b1-3)Gal(b1-4)GlcNAc(b1-2)Man(a1-3)[Gal(b1-4)GlcNAc(b1-3)Gal(b1-4)GlcNAc(b1-2)Man(a1-6)]Man(b1-4)GlcNAc(b1-4)GlcNAc
Procedure, shortened: as §1

[14] = molecular target: Gal(b1-4)GlcNAc(b1-3)Gal(b1-4)GlcNAc(b1-3)Gal(b1-4)GlcNAc(b1-2)Man(a1-3)[Gal(b1-4)GlcNAc(b1-3)Gal(b1-4)GlcNAc(b1-3)Gal(b1-4)GlcNAc(b1-2)Man(a1-6)]Man(b1-4)GlcNAc(b1-4)GlcNAc
Procedure, shortened: as §1

[15] = molecular target: Gal(b1-4)GlcNAc(b1-3)Gal(b1-4)GlcNAc(b1-3)Gal(b1-4)GlcNAc(b1-3)Gal(b1-4)GlcNAc(b1-3)Gal(b1-4)GlcNAc(b1-2)Man(a1-3)[Gal(b1-4)GlcNAc(b1-3)Gal(b1-4)GlcNAc(b1-3)Gal(b1-4)GlcNAc(b1-3)Gal(b1-4)GlcNAc(b1-3)Gal(b1-4)GlcNAc(b1-2)Man(a1-6)]Man(b1-4)GlcNAc(b1-4)GlcNAc
Procedure, shortened: as §1

[16] = molecular target: Gal(b1-4)GlcNAc(b1-3)Gal(b1-4)GlcNAc(b1-3)Gal(b1-4)GlcNAc(b1-3)Gal(b1-4)GlcNAc(b1-3)Gal(b1-4)GlcNAc(b1-2)Man(a1-3)[Gal(b1-4)GlcNAc(b1-3)Gal(b1-4)GlcNAc(b1-3)Gal(b1-4)GlcNAc(b1-3)Gal(b1-4)GlcNAc(b1-3)Gal(b1-4)GlcNAc(b1-2)Man(a1-6)]Man(b1-4)GlcNAc(b1-4)[Fuc(a1-6)]GlcNAc
Procedure, shortened: as §1

[17] = molecular target: Gal(b1-4)GlcNAc(b1-3)Gal(b1-4)GlcNAc(b1-3)Gal(b1-4)GlcNAc(b1-3)Gal(b1-4)GlcNAc(b1-3)Gal(b1-4)GlcNAc(b1-2)[Gal(b1-4)GlcNAc(b1-3)Gal(b1-4)GlcNAc(b1-3)Gal(b1-4)GlcNAc(b1-3)Gal(b1-4)GlcNAc(b1-3)Gal(b1-4)GlcNAc(b1-6)]Man(a1-6)[Gal(b1-4)GlcNAc(b1-3)Gal(b1-4)GlcNAc(b1-3)Gal(b1-4)GlcNAc(b1-3)Gal(b1-4)GlcNAc(b1-3)Gal(b1-4)GlcNAc(b1-2)Man(a1-3)]Man(b1-4)GlcNAc(b1-4)[Fuc(a1-6)]GlcNAc
Procedure, shortened: as §1

[18] = molecular target: Gal(b1-4)GlcNAc(b1-3)Gal(b1-4)GlcNAc(b1-3)Gal(b1-4)GlcNAc(b1-3)Gal(b1-4)GlcNAc(b1-3)Gal(b1-4)GlcNAc(b1-3)Gal(b1-4)GlcNAc(b1-2)Man(a1-3)[Gal(b1-4)GlcNAc(b1-3)Gal(b1-4)GlcNAc(b1-3)Gal(b1-4)GlcNAc(b1-3)Gal(b1-4)GlcNAc(b1-3)Gal(b1-4)GlcNAc(b1-3)Gal(b1-4)GlcNAc(b1-2)Man(a1-6)]Man(b1-4)GlcNAc(b1-4)GlcNAc
Procedure, shortened: as §1

[19] = molecular target: Gal(b1-4)GlcNAc(b1-6)GalNAc
Procedure, shortened: as §1

[20] = molecular target: Gal3S(b1-4)Glc
Procedure, shortened: as §1

[21] = molecular target: Gal3S(b1-4)Glc6S
Procedure, shortened: as §1

[22] = molecular target: Gal3S(b1-4)[Fuc(a1-3)]Glc6S
Procedure, shortened: as §1

[23] = molecular target: Gal6S(b1-4)GlcNAc6S
Procedure, shortened: as §1

[24] = molecular target: GalNAc3S(b1-4)[Fuc(a1-3)]GlcNAc
Procedure, shortened: as §1

[25] = molecular target: GlcNAc(a1-4)Gal(b1-3)GlcNAc
Procedure, shortened: as §1

[26] = molecular target: GlcNAc(b1-2)[GlcNAc(b1-4)]Man(a1-3)[GlcNAc(b1-2)Man(a1-6)]Man(b1-4)GlcNAc(b1-4)GlcNAc
Procedure, shortened: as §1

[27] = molecular target: GlcNAc(b1-2)[GlcNAc(b1-4)]Man(a1-3)[GlcNAc(b1-4)][GlcNAc(b1-2)[GlcNAc(b1-6)]Man(a1-6)]Man(b1-4)GlcNAc(b1-4)[Fuc(a1-6)]GlcNAc
Procedure, shortened: as §1

[28] = molecular target: GlcNAc(b1-3)Gal
Procedure, shortened: as §1

[29] = molecular target: GlcNAc(b1-3)Gal(b1-4)GlcNAc(b1-2)[GlcNAc(b1-3)Gal(b1-4)GlcNAc(b1-6)]Man(a1-6)[GlcNAc(b1-3)Gal(b1-4)GlcNAc(b1-2)Man(a1-3)]Man(b1-4)GlcNAc(b1-4)GlcNAc
Procedure, shortened: as §1

[30] = molecular target: GlcNAc(b1-3)Gal(b1-4)GlcNAc(b1-3)Gal(b1-4)GlcNAc(b1-2)Man(a1-3)[GlcNAc(b1-3)Gal(b1-4)GlcNAc(b1-3)Gal(b1-4)GlcNAc(b1-2)Man(a1-6)]Man(b1-4)GlcNAc(b1-4)GlcNAc
Procedure, shortened: as §1

B1: SP15308C-bot-338-23-338 (Bacteroides ovatus) (protein)
chain: DEWTDEQFKQLISFKTQPGGWGVTDVHVRYANSAKYTYNLPVLVSGSTDNTDDRLVSFSLRDDTLDILNFEKFGNRPELYFRELPQKYYSFPKELTIPAGQSHALLPIEFSLDGLDDSQKWALPLKVCEDANGTYAVNPRKYYRTAVLRPILFNEFSGRFSGSSLLGTMAGESDIKFSSTEIKLNVVTDSIVFFYAGQRTEDYEDRINYKVFLQFTGDKVDSKKDLYKMKIWAENEKLKFNSYSTPTYKVSSEMDATKTYLKHTYIVISDIDFDFVDYTSVPNYEIEYNMKGGLSVSRDLDTRKPDEDQGSDSKWW
[1]
  glycan array binding signal (z-score): -0.164
[2]
  glycan array binding signal (z-score): 2.27
[3]
  glycan array binding signal (z-score): -0.476
[4]
  glycan array binding signal (z-score): 0.228
[5]
  glycan array binding signal (z-score): 0.374
[6]
  glycan array binding signal (z-score): -0.548
[7]
  glycan array binding signal (z-score): -0.26
[8]
  glycan array binding signal (z-score): 2.11
[9]
  glycan array binding signal (z-score): 2.58
[10]
  glycan array binding signal (z-score): -0.133
[11]
  glycan array binding signal (z-score): 1.61
[12]
  glycan array binding signal (z-score): 3.59
[13]
  glycan array binding signal (z-score): 1.12
[14]
  glycan array binding signal (z-score): 4.37
[15]
  glycan array binding signal (z-score): 2.06
[16]
  glycan array binding signal (z-score): 2.46
[17]
  glycan array binding signal (z-score): 6.22
[18]
  glycan array binding signal (z-score): 0.957
[19]
  glycan array binding signal (z-score): -0.147
[20]
  glycan array binding signal (z-score): -0.591
[21]
  glycan array binding signal (z-score): -0.188
[22]
  glycan array binding signal (z-score): 0.68
[23]
  glycan array binding signal (z-score): -0.622
[24]
  glycan array binding signal (z-score): -0.053
[25]
  glycan array binding signal (z-score): 0.674
[26]
  glycan array binding signal (z-score): -0.931
[27]
  glycan array binding signal (z-score): -0.818
[28]
  glycan array binding signal (z-score): -0.756
[29]
  glycan array binding signal (z-score): 0.124
[30]
  glycan array binding signal (z-score): 2.87
